From PubChem BioAssay (Tox21)
Where “and” joins values, the source holds several entries; their conditions need not be identical. Identical values can stand only once. Results filed as inconclusive are left out. A number with no mark means an inactive call. Calls of active or inactive are those of the source. The call rests on the fitted dose curve; in most records, active means well fitted cell-killing curve with a large enough effect in the repeat runs; inconclusive means weak or mixed curves, or effect the other way; inactive means no such curve, though single readings can be large or run the other way.

assay: qHTS assay to identify small molecule agonists of the RXR signaling pathway - cell viability counter screen (AID 1159529); conditions: RXR-alpha-bla HEK293T viability, CellTiter-Glo, 16 h; series mostly up to 76.8 µM; activity change, negative = cytotoxicity: at the top concentration; further: nearly all actives have a fitted effect of over 50% in size
From the text: National Center for Advancing Translational Sciences [NCATS]
NIH Chemical Genomics Center [NCGC]
U.S. Environmental Protection Agency [EPA]
National Institutes of Environmental Health Sciences [NIEHS]
National Toxicology Program [NTP]
U.S. Food and Drug Administration [FDA]
The Retinoid X receptor (RXR), a nuclear hormone receptor expressed in liver, spleen, placenta, epidermis, central nervous system. These receptors are able to form homo and heterodimers with other nuclear receptors and due to this heterodimerizing ability, RXR functions as master regulators producing diverse physiological effects. Three subtypes of RXR exist; alpha, beta and gamma. Retinoid X receptor alpha (RXR-alpha) has potential roles in metabolic signaling pathways, skin alopecia, dermal cysts, cardiac development, insulin sensitization etc. Therefore screening environmental chemicals on RXR-alpha signaling can be used for the studies focused on such therapeutic applications. For quantification of RXR-alpha ligands signaling, GeneBLAzer RXR alpha-UAS-bla HEK 293T (Life Technologies, Carlsbad, CA) cells containing a beta-lactamase reporter-gene under control of Retinoid X receptor-alpha response element were used to screen Tox21 10K library. The cytotoxicity of the Tox21 compound library against the RXR-alpha HEK 293T cell line was tested in parallel by measuring cell viability using CellTiter-Glo assay (Promega Corporation, Madison, WI) in the same wells.
Tox21 Assay Protocol Summary:
RXR-alpha HEK 293T cells were dispensed at 2,000 cells/6 uL of assay medium containing 2% charcoal-stripped FBS using a Multidrop Combi (ThermoFisher Scientific, Waltham, MA) dispenser. The assay was performed in black wall/clear-bottom 1536-well plates (Greiner Bio-One North America Inc. Monroe, NC). Tetraoctyl ammonium bromide was used as a positive control in the cytotoxicity screen. After the assay plates were incubated at 37 C and 5% CO2 for 5 hr, 23 nL of compounds dissolved in DMSO, positive control or DMSO only were transferred to the assay plate by a Pintool station (Kalypsys, San Diego, CA). The assay plates were incubated at 37 C and 5% CO2 for 16 hr. One uL of LiveBLAzer B/G FRET substrate (Life Technologies) was added using a Flying Reagent Dispenser (FRD) (Aurora Discovery, San Diego, CA) and the plates were incubated at room temperature for 2 hr. Fluorescence intensity (405 nm excitation, 460/530 nm emission) was measured using an Envision plate reader (PerkinElmer, Shelton, CT). For cytotoxicity, 4 uL/well of CellTiter-Glo reagent was added into the assay plates using an FRD. After 30 min incubation at room temperature, the luminescence intensity was measured using a ViewLux plate reader (PerkinElmer).
On the % scale 0 is the no-effect control and ±100 the full control effect; potency means the concentration at half of the fitted maximal effect.

Row | Compound | activity change, negative = cytotoxicity | Potency
1 | CSc1cnc(C)cn1 | 12.1% [at 200 µM] | 
2 | N/C(=N\N=C\c1ccc(Cl)cc1)N/N=C/c1ccc(Cl)cc1 |  | 19 µM (active)
3 | Cc1cccc(S(=O)(=O)O)c1C | -3.51% | 
4 | O=C(Nc1cccc([N+](=O)[O-])c1)c1cc2ccccc2cc1O | -20.8% | 
5 | CCCCCCCCCCCCc1ccc(O)cc1 |  | 13.8 µM (active)
6 | CN(C/C=C/C#CC(C)(C)C)Cc1cccc2ccccc12 |  | 7.56 µM (active)
7 | Oc1c(Cl)cc(Cl)c2cccnc12 |  | 0.952 µM (active)
8 | C[C@]12CCC(=O)C=C1CC[C@@H]1[C@@H]2[C@@H](O)C[C@@]2(C)[C@H]1CC[C@]2(O)C(=O)COC(=O)CCC(=O)O | 10.5% [at 35.3 µM] | 
9 | CCOC(=O)c1nc(C(Cl)(Cl)Cl)n(-c2ccc(Cl)cc2Cl)n1 |  | 49 µM (active)
10 | CCOC(=O)O[C@H](C)OC(=O)c1ccc2c(c1)cc(C(=O)NC1CCN(C(C)C)CC1)n2Cc1cc(-c2ccc(Cl)s2)on1 |  | 6.46 µM (active)
11 | O=C(O)c1cc(O)c2c(c1)C(=O)c1cccc(O)c1C2=O | 6.98% | 
12 | NNc1nc(-c2ccc(N)cc2)cs1 | 1.08% | 
13 | CC(=O)SC[C@@H](Cc1ccccc1)C(=O)NCC(=O)OCc1ccccc1 | 7.65% [at 35.3 µM] | 
14 | Cc1onc(-c2c(Cl)cccc2Cl)c1C(=O)N[C@@H]1C(=O)N2[C@@H]1SC(C)(C)[C@@H]2C(=O)O | 7.61% [at 35.3 µM] | 
15 | CCCCC(CC)COP(=O)(O)OCC(CC)CCCC (stereo not given) | -16.7% | 
16 | Nc1ccc(N)c2ccccc12 |  | 21.8 µM (active)
17 | N=C1C=CC(=C(c2ccc(N)cc2)c2ccc(N)cc2)C=C1 | 1.97% | 
18 | Cc1c(C)c2c(c(C)c1O)CCC(C)(COc1ccc(CC3SC(=O)NC3=O)cc1)O2 (stereo not given) |  | inactive
19 | CCCCN1CCCC[C@H]1C(=O)Nc1c(C)cccc1C | -2.97% [at 35.3 µM] | 
20 | Cc1cc2c(cc1C(F)(F)F)N(C(=O)Nc1ccc(Oc3cccnc3C)nc1)CC2 | -28.1% | 

Row | Compound | activity change, negative = cytotoxicity | Potency
21 | CN(C)C(=O)C1(N2CCCCC2)CCN(CC[C@@]2(c3ccc(Cl)c(Cl)c3)CN(C(=O)c3ccccc3)CCO2)CC1 |  | 16.2 µM (active)
22 | CC(C)(C)C(=O)OCOC(=O)C1N2C(=O)CC2S(=O)(=O)C1(C)C (stereo not given) | -1.09% [at 35.3 µM] | 
23 | Cc1[nH]cnc1C[C@H]1CCc2c(C)c3ccccc3n2C1=O |  | 19 µM (active)
24 | Nc1nc2ccccc2n1Cc1ccc(F)cc1 | -13.3% [at 35.3 µM] | 
25 | CN(C)c1ccc(SC#N)cc1 | -18.5% | 
26 | C=CC(=O)OCC(CO)(COC(=O)C=C)COC(=O)C=C |  | 13.9 µM (active) and 12.3 µM (active)
27 | CCCC(c1cc(C(C)(C)C)c(O)cc1C)c1cc(C(C)(C)C)c(O)cc1C |  | 11.1 µM (active)
28 | CSc1ccc(/C=C2/C(C)=C(CC(=O)O)c3cc(F)ccc32)cc1 | -24.7% [at 35.3 µM] | 
29 | Cc1cc(=O)oc2cc(N(C)C)ccc12 | -8.92% | 
30 | CNc1ccc(O)cc1 |  | 34.6 µM (active)
31 | Nc1ccccc1O | -7.9% | 
32 | Cc1cc(C2CCCCC2)n(O)c(=O)c1 | -15.2% [at 35.3 µM] | 
33 | O=CC=C(c1ccccc1)c1ccccc1 | -12.7% | 
34 | CCCCCCCC[N+](CCCCCCCC)(CCCCCCCC)CCCCCCCC |  | 13.8 µM (active)
35 | O=c1c(-c2ccccc2)c1-c1ccccc1 |  | 6.01 µM (active)
36 | O=C(O)c1ccc(Cl)c(Cl)c1 | -2.46% | 
37 | N=C1N=C(N)c2ccccc21 | 0.597% | 
38 | CCCCCCCC[P+](CCCCCCCC)(CCCCCCCC)CCCCCCCC |  | 3.87 µM (active)
39 | C=CC(=O)OCC(CO)(COCC(COC(=O)C=C)(COC(=O)C=C)COC(=O)C=C)COC(=O)C=C |  | 8.6 µM (active)
40 | O=[N+]([O-])c1ccccc1Nc1ccccc1 | -0.352% | 
